Compound activity: PubChem BioAssay, ICCB-Longwood Screening Facility, Harvard Medical School
This excerpt belongs to a sample that is enriched for hits.
Sa helicase inh: inhibitors of S. aureus replicative helicase, primary screen, biochemical, fluorescence unwinding readout; replicative DNA helicase (DnaC/DnaB), Staphylococcus aureus; purified S. aureus helicase, fluorescence unwinding assay; inhibition, % (test concentration not listed); 120,000 compounds, 0.05% hits; in the data active = inhibition above about 25%, passing the limit was not always enough;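 note: 0% = mean of negative control wells and 100% = mean of positive control wells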
Sa growth inh: S. aureus growth inhibition at 42 and 30 °C, primary screen, LtaS inhibitor project, RN4220, two temperatures; OD600, 20 h, 42 °C; hits give low values; relative growth, % (test concentration not listed); 170,000 compounds, 0.53% hits; AID 720641, 2013;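 active = relative growth at most 50% at the other temperature and 20+ points below 30 °C, or under 10% at both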
* = called active by the depositor; nt = no result shown; ! = a repeat was not active.

SMILES	Sa helicase inh	Sa growth inh
Cc1nc2ccc(C(=O)OCc3ccccc3)cc2nc1C	15	94
CCn1cc(C(=O)O)c(=O)c2cc(F)c(N3CCNCC3)cc21	nt	-0.1*
NC(=O)CN(CC(N)=O)S(=O)(=O)c1ccccc1	-10	120
CC(C)CN(CC(C)C)S(=O)(=O)c1ccc(C(=O)Nc2nnc(-c3ccccn3)o2)cc1	4	83
CSc1sc(-c2nc(C)cs2)c(C)c1-c1ccnc(=S)[nH]1	nt	87
CCc1ccccc1Nc1nc(N)nc(CN2C(=O)NC3(CCCCCC3)C2=O)n1	8	77
CC(=O)/C=C(\O)c1ccc(Cl)cc1	12	84
Clc1cccc(NCc2cccc3c2CN(CC2CCCO2)C3)c1 (stereo unspecified)	0	100
COc1cccc2c1C(=O)c1c(O)c3c(c(O)c1C2=O)C[C@@](O)(C(=O)CO)C[C@@H]3O[C@H]1C[C@H](N)[C@H](O)[C@H](C)O1	nt	1.8*!
N=C1/C(=C/c2ccc(SC3CCCCC3)o2)C(=O)N=C2SC=CN12	-15	8.4*
CC[C@H]1OC(=O)[C@H](C)[C@@H](O[C@H]2C[C@@](C)(OC)[C@@H](O)[C@H](C)O2)[C@H](C)[C@@H](O[C@@H]2O[C@H](C)C[C@H](N(C)C)[C@H]2O)[C@](C)(O)C[C@@H](C)/C(=N/OCOCCOC)[C@H](C)[C@@H](O)[C@]1(C)O	nt	-0.5*
COCCN1COc2c(cc(Cl)c3cccnc23)C1	12	0.9*
Cc1ccc(Cc2cn3cc(-c4ccc(F)cc4)nc3s2)cc1	nt	96
CC1COc2c(N3CCN(C)CC3)c(F)cc3c(=O)c(C(=O)O)cn1c23 (stereo unspecified)	nt	-0.5*
COC(=O)C(Sc1c[nH]c2ccccc12)(C(F)(F)F)C(F)(F)F	42	0.0*
COc1ccc(CCN(C)c2nc(N)c3c(N)nc(SCC(=O)O)cc3c2C#N)cc1OC	-18	0.7*
Cc1ccccc1C(=O)NC#N	6	120
COc1ccc(Nc2cc(C)c(C#N)c3nc4ccccc4n23)cc1	8	93
O=C(CSc1ncn[nH]1)Nc1ccccc1	14	123
CCN1/C(=C\C=C2\C(=O)N(C)C(=S)N2C)Sc2ccccc21	-3	81
O=C(CC1OCCN(Cc2ccccc2)C1=O)Nc1ccc2c(c1)OCCO2 (stereo unspecified)	8	107
Cc1ccc(Cl)cc1N1CCN(C(=O)C2CCCN(S(=O)(=O)c3ccc(Br)s3)C2)CC1 (stereo unspecified)	nt	96
CCOc1ccc2c(c1)s/c(=N\C(=S)NC(=O)CN1C(=O)CCC1=O)n2C	19	109
Cc1oc2c(c1C(=O)NCc1ccccc1)C(=O)c1ccccc1C2=O	2	20
CCC(C(=O)OC(C)C)n1cnc2sc3c(c2c1=O)CCC(C)C3 (stereo unspecified)	5	34*
SMILES	Sa helicase inh	Sa growth inh
CC(C)OC(=O)C(N)c1ccccc1 (stereo unspecified)	18	95
Cc1ccc2nc3n(c(=O)c2c1)CC(O)=C3C#N	6	100
O=C(O)c1ccc(-c2cccc(C(F)(F)F)c2)o1	-3	45*
Cc1ccc(NC(=O)c2ccn(C(=O)Nc3cccc(Cl)c3)n2)cc1	17	45*
Cc1cc(NC(=O)c2ccccc2)nc2c1c(=O)oc1ccccc12	-5	nt
CCOC(=O)c1oc2ccccc2c1CN1C(=O)c2ccccc2C1=O	-20	92
CCN1/C(=C/c2scc[n+]2C)C=C(C)c2cc(OC)c3ccccc3c21	-40	-1.3*
CCCCCN1C(C(=O)c2ccccc2)=C(OC(=O)CC)c2ccccc2S1(=O)=O	nt	-0.5*
O=C1CSC(=O)N1CCN=Cc1c(O)n(-c2ccc(Cl)cn2)c(=O)c2ccccc12	-27	100
CCOc1ccc2[nH]c(=O)c(Cc3ccccc3)c(O)c2c1	2	93
N#Cc1ccccc1CSc1nc2c(sc(=S)n2Cc2ccco2)c(=O)n1-c1ccc(F)cc1	1	127
CCCn1c(=O)c(CCc2ccccc2)nc2c1c(=O)[nH]c(=O)n2Cc1ccccc1	18	86
CCCn1c(NC(=O)C2CCCC2)nc2ccccc21	-4	-0.9*
Cc1nc(-c2cccc(NC(=O)/C=C\C(=O)O)c2)cs1	6	nt
Oc1ccc(Cl)cc1-c1csnn1	28	36
CN(C)c1ccc(C(=C2C=CC(=[N+](C)C)C=C2)c2ccc(N(C)C)cc2)cc1	nt	171
Cc1occc1C(=O)N=Nc1cc(C(C)(C)C)c(O)c(C(C)(C)C)c1	7	1.4*
CC(=O)N1c2ccc(S(=O)(=O)N3CC(=O)N(CCc4ccccc4)C(=O)C3)cc2CC1C (stereo unspecified)	-20	95
CCCCNC(=S)Nc1ccc(SC(F)F)cc1	12	0.6*
COc1cccc(Cn2nnc3c(=O)[nH]c(C4CCN(C(=O)c5ccccc5Cl)CC4)nc32)c1	nt	0.4*
Cc1ccc(Cc2c[nH]c(=S)s2)cc1	9	23*
c1cncc(-c2nc(Nc3ccc4c(c3)OCO4)c3ccccc3n2)c1	1	46
COc1ccccc1N=Cc1ccsc1S	-4	59
COc1ccc(-n2cnc3cc(C(=O)NCc4cccnc4)ccc32)cc1	16	nt
C=Cc1ccc(CN2C(=O)N(c3cccc(Cl)c3)S(=O)(=O)c3ccccc32)cc1	nt	102
